The source of these data is PubChem BioAssay (EPA / NIEHS).

Inconclusive results are not listed. Activity calls are given as the source filed them. Rule for the calls: active = hit-call score of the fitted dose curve at least 0.9, where 1 is the maximum; inconclusive = response in the unintended direction; inactive = score below 0.9.

Assay [1] is described as follows: Tanguay_ZF_120hpf_AXIS_legacy: (Legacy) Oregon State University Tanguay Lab 120 Hour Post-fertilization zebrafish Assay for Body Axis Malformation (AID 2283635).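 For AC50: potency for an increased fraction of larvae scored with body axis malformation.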 In a few lines: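 Chorion is removed with pronase at 4 hpf, then single 6 hpf embryos are dosed (final DMSO 0.64%) and held statically at 28C in sealed, foil-covered plates. At 120 hpf body axis malformation is recorded as present or absent.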

Assay [2] in a line: Tanguay_ZF_120hpf_EYE_legacy: (Legacy) Oregon State University Tanguay Lab 120 Hour Post-fertilization zebrafish Assay for Eye Malformation (AID 2283636). In outline:
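Dechorionated wild-type Tropical 5D zebrafish embryos were exposed statically from 6 hpf, one per well, to 120 hpf at 28C in sealed, foil-covered plates with 0.64% DMSO. Eye malformation was scored present/absent by brightfield microscopy against DMSO controls.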

Assay [3] can be described thus: Tanguay_ZF_120hpf_SNOU_legacy: (Legacy) Oregon State University Tanguay Lab 120 Hour Post-fertilization zebrafish Assay for Snout Malformation (AID 2283637). In outline:
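Tropical 5D wild-type zebrafish embryos, dechorionated with pronase at 4 hpf, were exposed singly from 6 hpf to 120 hpf statically at 28C in 0.64% DMSO. Snout malformation was scored present/absent by brightfield microscopy, fitted against DMSO.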

Assay [4] can be described thus: Tanguay_ZF_120hpf_OTIC_legacy: (Legacy) Oregon State University Tanguay Lab 120 Hour Post-fertilization zebrafish Assay for Otic Vesicle Malformation (AID 2283639). In a few lines:
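Embryos from 5D wild-type adults exposed in plates; DMSO 0.64% v/v final. Sealed, light-protected, 28C, static to 120 hpf. Otic vesicle malformation recorded as binary endpoint; gain-of-signal fitted vs DMSO.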

The nature of assay [5]: Tanguay_ZF_120hpf_BRAI_legacy: (Legacy) Oregon State University Tanguay Lab 120 Hour Post-fertilization zebrafish Assay for Brain Malformation (AID 2283641). In a few lines:
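Wild-type 5D larvae, static waterborne exposure to 120 hpf, 28C, 0.64% v/v DMSO. Brightfield scoring of brain defects, binary; dead embryos excluded. Positive ctrl 5uM trimethyltin chloride.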

Assay [6] in a line: Tanguay_ZF_120hpf_SOMI_legacy: (Legacy) Oregon State University Tanguay Lab 120 Hour Post-fertilization zebrafish Assay for Somite Malformation (AID 2283647). In a few lines: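 Read-out: presence or absence of somite malformation in 120 hpf larvae, gain-of-signal relative to DMSO baseline. Embryos lacked chorion (pronase, 4 hpf) and were exposed statically from 6 hpf at 28C; dead larvae not scored.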

A short description of assay [7]: Tanguay_ZF_120hpf_PFIN_legacy: (Legacy) Oregon State University Tanguay Lab 120 Hour Post-fertilization zebrafish Assay for Pectoral Fin Malformation (AID 2283648).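 Note: each larva judged yes or no for fin defect by brightfield with dead larvae skipped.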 In a few lines:
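Tropical 5D wild-type embryos, dechorionated with pronase at 4 hpf, were placed singly in wells at 6 hpf and statically exposed until 120 hpf at 28C, sealed and dark, with 0.64% (vol/vol) final DMSO; pectoral fin malformation scored present/absent.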

Assay [8] can be described thus: Tanguay_ZF_120hpf_CFIN_legacy: (Legacy) Oregon State University Tanguay Lab 120 Hour Post-fertilization zebrafish Assay for Caudal Fin Malformation (AID 2283649). In outline:
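Binary presence or absence of caudal fin malformation at 120 hpf, read by brightfield microscopy, with DMSO as baseline. Larvae came from 5D wild-type embryos exposed statically from 6 hpf at 28C after pronase dechorionation.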

Assay [9] can be described thus: Tanguay_ZF_120hpf_CIRC_legacy: (Legacy) Oregon State University Tanguay Lab 120 Hour Post-fertilization zebrafish Assay for Circulatory Malformation (AID 2283651). In a few lines:
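Read-out: presence or absence of circulatory malformation at 120 hpf, scored by brightfield microscopy, fitted in the gain-of-signal direction against DMSO baseline. Wild-type 5D larvae were exposed from 6 hpf after enzymatic chorion removal.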

The nature of assay [10]: Tanguay_ZF_120hpf_SWIM_legacy: (Legacy) Oregon State University Tanguay Lab 120 Hour Post-fertilization zebrafish Assay for Swim Bladder Malformation (AID 2283654).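 Note: swim bladder malformation in each larva scored yes or no under brightfield.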 In outline:
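Dechorionated Tropical 5D wild-type embryos, placed singly from 6 hpf, were statically exposed at 28C to 120 hpf with 0.64% DMSO final; swim bladder malformation was scored present/absent by brightfield microscopy, gain of signal relative to DMSO controls.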

Assay [11] is described as follows: Tanguay_ZF_120hpf_NC_legacy: (Legacy) Oregon State University Tanguay Lab 120 Hour Post-fertilization zebrafish Assay for Notochord and Tail Malformation (AID 2283656). In outline: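 Dechorionated Tropical 5D wild-type zebrafish embryos, one per well from 6 hpf, statically exposed to 120 hpf at 28C in 0.64% DMSO final. Notochord distortion scored present/absent by brightfield; dead embryos excluded.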

Assay [12] can be described thus: Tanguay_ZF_120hpf_PE_legacy: (Legacy) Oregon State University Tanguay Lab 120 Hour Post-fertilization zebrafish Assay for Pericardial Edema (AID 2283640). In a few lines: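 Embryos from wild-type 5D adults were staged, then dosed in 0.64% DMSO. They were kept sealed in the dark at 28C until 120 hpf. Pericardial edema was then recorded as present or absent.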
A short description of assay [13]: Tanguay_ZF_120hpf_PIG_legacy: (Legacy) Oregon State University Tanguay Lab 120 Hour Post-fertilization zebrafish Assay for Pigmentation Malformation (AID 2283650). In a few lines:
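Tropical 5D wild-type zebrafish embryos, dechorionated with pronase at 4 hpf, were exposed singly from 6 hpf to 120 hpf statically at 28C in sealed, dark plates with 0.64% DMSO; pigmentation scored present/absent by brightfield microscopy, fitted against DMSO.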

The nature of assay [14]: CCTE_Simmons_CellTiterGLO_HEK293T: Viability Assessment in CCTE's Assays for Thyroperoxidase (TPO) Inhibition, Simmons Lab (AID 2283665).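 For AC50: cells exposed to compound for 24 h before readout; actives reduce ATP signal below DMSO vehicle meaning cytotoxicity.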 In outline: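 HEK293T, 10 000 cells/well, DMEM + 1% FBS; 8-pt titration 5 nM–87.5 uM [final], 0.5% DMSO; 24 hr, 37C, 5% CO2; CellTiter-Glo luminescence; n=3 biological replicates.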
Assay [15] can be described thus: Tanguay_ZF_120hpf_JAW_legacy: (Legacy) Oregon State University Tanguay Lab 120 Hour Post-fertilization zebrafish Assay for Jaw Malformation (AID 2283638). In outline:
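Steps: dechorionate 4 hpf embryos (pronase); plate 1/well at 6 hpf; add test chemical, 0.64% DMSO final; seal, cover, hold at 28C statically to 120 hpf; score jaw defect presence/absence microscopically. Dead embryos not scored.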

Assay [16] can be described thus: Tanguay_ZF_120hpf_TRUN_legacy: (Legacy) Oregon State University Tanguay Lab 120 Hour Post-fertilization zebrafish Assay for Truncated Body (AID 2283655). In a few lines:
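Truncated body is recorded as a binary endpoint at 120 hpf by brightfield imaging of wild-type 5D larvae. Exposure runs statically from 6 hpf at 28C with 0.64% DMSO; embryos dying earlier are not scored.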

Take `Cc1ccc(S(=O)(=O)O)cc1C`: the molecule was classed as inactive in assay [1], in assay [2], in [3], in assay [4], in [5] and in [6]. For the same molecule, the result in assay [7], in assay [8], in [9], in assay [10] and in assay [11] was inactive.
With `CN(C)c1ccc(N=NS(=O)(=O)O)cc1`, the result in [1], in assay [3], in [4], in [12], in assay [6] and in assay [13] was inactive. In addition, the result in assay [9], in [10], in assay [11] and in [14] was inactive.
On to `Nc1cccc(N)c1`, for which the outcome in assay [1], in [3], in [4], in assay [12], in [6] and in assay [7] was inactive. Further, the result in [13], in assay [10] and in assay [14] was inactive.
On to `CCOCCO`, for which the call in assay [1], in assay [3], in [5], in assay [8], in assay [13] and in assay [9] was inactive. For the same molecule, the outcome in assay [10] and in assay [11] was inactive.
In the case of `Cc1ccc(O)cc1`, the outcome in assay [1], in assay [3], in assay [15], in [4], in [12] and in assay [5] was inactive. Besides, the molecule was classed as inactive in assay [7], in [13], in assay [9], in assay [16] and in assay [11].
For the molecule `COC(=O)CC(=O)OC`, the outcome in assay [1], in assay [3], in assay [15], in assay [4], in [5] and in assay [6] was inactive. Besides, the molecule was classed as inactive in assay [7], in assay [9], in assay [10] and in assay [11].
Turning to `CNS(=O)(=O)c1cc(C(=O)N2CCC(CCN3C4CCC3CC(n3c(C)nc5ccccc53)C4)(c3cccc(F)c3)CC2)c(Cl)cc1F` (centres undefined), the outcome in assay [1], in [2], in assay [3], in [4], in assay [5] and in [6] was inactive. Also, the outcome in [7], in assay [13], in assay [10] and in assay [11] was inactive.
Turning to `CC1=CC(=O)CC(C)(C)C1`, the outcome in assay [1], in [2], in assay [3], in assay [4], in [5] and in assay [7] was inactive. Further, the result in assay [8], in [13], in assay [9], in assay [10] and in [11] was inactive.
`CCOC(=O)c1ccc(C2CCC(NC[C@H](O)COc3ccc(O)c(NS(C)(=O)=O)c3)CC2)cc1` (some centres undefined): the outcome in assay [1], in assay [3], in assay [4], in [5], in assay [6] and in assay [7] was inactive. The molecule was classed as inactive in assay [8] and in [11]. The AC50 in assay [14] was 18.3 µM (active).
Regarding `CC(C)CC(C)(O)C#CC(C)(O)CC(C)C` (centres undefined), the call in assay [1], in assay [2], in [15], in assay [4], in assay [5] and in [11] was inactive.
Take `COc1ccc(/C=C/S(=O)(=O)NC(=O)c2ccc(C)cc2Cl)cc1`: the molecule was classed as inactive in assay [3], in assay [15], in assay [4], in [5], in [6] and in assay [7]. Moreover, the call in assay [8], in [9], in assay [10], in assay [16] and in assay [11] was inactive.
Take `Cn1cnc([N+](=O)[O-])c1Sc1ncnc2nc[nH]c12`: the molecule was classed as inactive in assay [1], in assay [3], in assay [15], in [4], in assay [6] and in [8]. The result in assay [9], in assay [16] and in assay [11] was inactive. Further, the AC50 in assay [14] is 1.09 µM (active).
Consider `COc1ccc2sc(C(=O)Nc3nnn[nH]3)c(OC(C)C)c2c1`, for which the result in assay [1], in assay [2], in assay [3], in assay [4], in [5] and in assay [6] was inactive. Also, the outcome in [7], in assay [8], in [9], in assay [10], in assay [16] and in [11] was inactive.
With `CCc1cc(SCc2sc(-c3ccc(C(F)(F)F)cc3)nc2CN2CCN(c3ccc(OC)cc3)CC2)ccc1OCC(=O)O`, the concentration at half-maximal activity (AC50) in [1] was 26 µM (active). Also, the outcome in assay [2], in [3], in [5], in assay [6], in assay [8] and in assay [13] was inactive. The call in assay [9], in assay [10], in assay [16] and in assay [11] was inactive.
